17 molecules from PubChem BioAssay can be followed below.

SMILES strings stand for the structures. The source made the active and inactive calls. Unless noted, how the calls were made is not given here.

Assay [1] concerns XIP peptide (Xip251-270) binding. The assay can be described thus: small-molecule binders of XIP peptide, primary screen, biochemical, small-molecule microarray, fluorescence 635/667 nm, 0.1 µg/mL protein (AID 1182). Conditions: fluorescent protein binding, 635 nm, higher = more signal, called active from +8 up or from −8 down.
The test system of another assay is XIP peptide (Xip251-270). The assay can be described thus: small-molecule binders of XIP peptide, primary screen, biochemical, small-molecule microarray, fluorescence 635/667 nm, 0.5 µg/mL protein (AID 1183). Conditions: small-molecule microarray binding, fluorescence 635 nm; higher = more signal.
Assay [2] in a line: Plasmodium falciparum growth inhibition, primary screen, strain 3D7, DAPI fluorescence, 100 nL (AID 1184).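 Further: parasites grown inside human red blood cells in medium with human serum.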 The settings on record: P. falciparum 3D7 growth, 3 d, higher = more signal.
For assay [3], the target named is Homeobox protein Hox-A13 (Mus musculus) (UniProt Q62424). Put plainly: inhibitors of HoxA13-DNA binding, primary screen, biochemical, fluorescence polarization, labeled oligonucleotide (AID 1185). The settings on record: 15 min, higher = more signal, called active from +8 up or from −8 down. A general note: Fluorescence polarisation rises when a labelled molecule tumbles more slowly, as on binding a larger partner.

Assay [4] can be described thus: inhibitors of hydroxyurea-induced Chk1 phosphorylation, primary screen, imaging, HeLa, phospho-Chk1 antibody, percent positive cells (AID 1186). The settings on record: hydroxyurea-induced phospho-Chk1 immunofluorescence imaging, higher = more signal.
Assay [5] in a line: inhibitors of hydroxyurea-induced Chk1 phosphorylation, primary screen, imaging, HeLa, phospho-Chk1 nuclear intensity (AID 1187). Conditions: hydroxyurea-induced phospho-Chk1 immunofluorescence imaging, higher = more signal.

Homeobox protein Hox-A13 (Mus musculus), sequence (Q62424 whole entry, looked up): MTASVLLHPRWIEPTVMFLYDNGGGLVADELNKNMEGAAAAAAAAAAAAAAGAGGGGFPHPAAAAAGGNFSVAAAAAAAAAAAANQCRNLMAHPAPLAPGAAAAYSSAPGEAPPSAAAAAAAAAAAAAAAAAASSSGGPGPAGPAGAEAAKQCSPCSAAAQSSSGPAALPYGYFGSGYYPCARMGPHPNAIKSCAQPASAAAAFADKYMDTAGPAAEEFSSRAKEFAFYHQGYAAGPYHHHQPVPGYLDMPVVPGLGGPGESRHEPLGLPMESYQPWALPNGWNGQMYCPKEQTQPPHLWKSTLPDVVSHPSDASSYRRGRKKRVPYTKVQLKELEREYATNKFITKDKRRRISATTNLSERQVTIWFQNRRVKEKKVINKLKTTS

`O=C1c2ccccc2[C@](Cc2ccccc2I)(C(=O)NCCN2CCOCC2)[C@H](c2ccc(CO)cc2)N1C1CCCCC1`: the composite z-score is 0.45 (inactive) in assay [1] and 0.652 in the assay on XIP peptide (Xip251-270). Also, the z-score in assay [2] is -1.79; in assay [3], -5.61 (inactive); in assay [4], 0.16 (inactive); in assay [5], -6.65 (inactive).

With `CCCC[C@@H]1C[C@H]1[C@@H](NC(=O)c1cccs1)c1ccc(-c2ccccc2)cc1`, the composite z-score in assay [1] is 0.217 (inactive); in the assay on XIP peptide (Xip251-270), -0.319. The z-score in assay [2] was 0.0576; in assay [3], -1.5 (inactive); in assay [4], 0.0111 (inactive); in assay [5] it was 0.0204 (inactive).

Consider `O=C1C[C@@](C(=O)NCCN2CCOCC2)(c2ccc([N+](=O)[O-])cc2)[C@@H](c2ccc(CO)cc2)N1CC12CC3CC(CC(C3)C1)C2`, for which the composite z-score was 1.28 (inactive) in assay [1] and 0.795 in the assay with XIP peptide (Xip251-270). The z-score in assay [2] is -1.29; in assay [3] it was -4.58 (inactive); in assay [4], -0.489 (inactive); in assay [5] it was -0.649 (inactive).

With `C=C[C@H](CO)NS(=O)(=O)c1ccc(Br)cc1`, the composite z-score was -0.365 (inactive) in assay [1] and 0.242 in the assay on XIP peptide (Xip251-270). Moreover, the z-score is 0.843 in assay [2], 0.205 (inactive) in assay [3], -0.462 (inactive) in assay [4] and -0.458 (inactive) in assay [5].

Regarding `O=C1C2C=CC(C(O)c3cccc4ccccc34)N(Nc3ccccc3F)C2C(=O)N1c1ccccc1` (configuration not stated), the composite z-score in assay [1] was 1.09 (inactive); in the assay with XIP peptide (Xip251-270), 0.871. In addition, the z-score was 0.71 in assay [2], -3.52 (inactive) in assay [3], 0.228 (inactive) in assay [4] and 0.807 (inactive) in assay [5].

For the molecule `COC(=O)[C@]1(CCC(=O)OC(C)(C)C)N=C(c2ccc(OCCCO)cc2)O[C@@H]1c1ccccc1CN=[N+]=[N-]`, the composite z-score is 1.52 (inactive) in assay [1] and 0.767 in the assay with XIP peptide (Xip251-270). The z-score is -2.03 in assay [2], -0.506 (inactive) in assay [3], 0.121 (inactive) in assay [4] and -0.0667 (inactive) in assay [5].

Take `[N-]=[N+]=NCc1ccccc1[C@@H]1OC(c2ccc(OCCCO)cc2)=N[C@]1(Cc1ccccc1)C(=O)NCC(O)CO` (some centres not stated): the composite z-score in assay [1] is -0.275 (inactive); in the assay with XIP peptide (Xip251-270), -0.0063. Further, the z-score is -2.06 in assay [2], -2.01 (inactive) in assay [3], -0.0268 (inactive) in assay [4] and 0.117 (inactive) in assay [5].

Regarding `COCCOC(=O)N1C(=O)[C@@]2(c3cc(C#Cc4ccc(OC)cc4)ccc31)[C@H](c1ccccc1OCCO)N1[C@H](c3ccccc3)[C@H](c3ccccc3)OC(=O)[C@H]1[C@@H]2C(=O)NC[C@H](O)c1ccccc1`, the figures for the composite z-score (in assay [1]; with XIP peptide (Xip251-270)) were 0.159 (inactive) and 0.815, respectively. The z-score was -1.8 in assay [2], -1.34 (inactive) in assay [3], -0.203 (inactive) in assay [4] and -0.29 (inactive) in assay [5].

For the molecule `O[C@@H](Cc1ccccc1)[C@H]1C2C=CCCC=C2CN1Cc1cccc(Cl)c1` (some centres not stated), the composite z-score in assay [1] is 0.164 (inactive); in the assay on XIP peptide (Xip251-270), 0.421. Moreover, the z-score in assay [2] was 0.461; in assay [3] it was -7.63 (inactive); in assay [4], 0.415 (inactive); in assay [5], 0.0708 (inactive).

Turning to `C=CCOC(=O)[C@@H]1[C@H]2C(=O)O[C@H](c3ccccc3)[C@H](c3ccccc3)N2[C@H](c2ccc(OCCOC(=O)[C@@H]3C[C@@H]4C(=O)NCC(=O)N4[C@@H]3c3ccc(O)cc3)cc2)[C@@]12C(=O)Nc1ccc(I)cc12`, the composite z-score is 0.549 (inactive) in assay [1] and 0.849 in the assay with XIP peptide (Xip251-270). Moreover, the z-score in assay [2] is -1.77; in assay [3], -0.29 (inactive); in assay [4], 0.273 (inactive); in assay [5], 0.702 (inactive).

Regarding `COc1ccc(C#Cc2ccc3c(c2)[C@]2(C(=O)N3)[C@H](C(=O)NC[C@H](O)c3ccccc3)[C@H]3C(=O)O[C@H](c4ccccc4)[C@H](c4ccccc4)N3[C@@H]2c2ccc(O)cc2)cc1`, the composite z-score in assay [1] was 0.627 (inactive); with XIP peptide (Xip251-270) it was 0.624. Also, the z-score in assay [2] is -0.0029; in assay [3] it was -0.752 (inactive); in assay [4], -0.371 (inactive); in assay [5], -0.628 (inactive).

As to `CNS(=O)(=O)c1ccc(C)cc1`, the composite z-score in assay [1] was 0.493 (inactive); in the assay with XIP peptide (Xip251-270), -0.259. Besides, the z-score in assay [2] was 0.749; in assay [3], -0.38 (inactive); in assay [4] it was -0.41 (inactive); in assay [5], -0.155 (inactive).

For `COC(=O)c1c(CC[C@@H](CO)NC(=O)NCCn2cc(C3(O)CCCC3)nn2)oc(C(C)=O)c1C(=O)OC`, the composite z-score in assay [1] is 0.333 (inactive); in the assay with XIP peptide (Xip251-270), -0.0213. Besides, the z-score in assay [2] is -0.72; in assay [3], -1.9 (inactive); in assay [4], 0.0528 (inactive); in assay [5], -0.0849 (inactive).

For the molecule `C=CCC(OC(C)=O)[C@@H]1[C@@H](N(Cc2ccc(-c3ccccc3)cc2)C(=O)c2ccc(-c3ccccc3)cc2)c2cc(OCCCO)ccc2N1C(=O)Cc1ccc2ccccc2c1` (some centres not stated), the composite z-score in assay [1] was -0.313 (inactive); with XIP peptide (Xip251-270) it was -0.241. The z-score in assay [2] was 0.799; in assay [3], -1.05 (inactive); in assay [4], 0.321 (inactive); in assay [5] it was 0.392 (inactive).

With `COCCCNC(=O)[C@@]1(C)c2ccccc2C(=O)N(C(C)C)[C@H]1c1ccc(CO)cc1`, the composite z-score in assay [1] was -0.102 (inactive); with XIP peptide (Xip251-270), 0.246. For the same molecule, the z-score in assay [2] was -0.176; in assay [3], -1.71 (inactive); in assay [4], -0.123 (inactive); in assay [5] it was -0.397 (inactive).

Take `CC(C)C(CO)N1C(=O)[C@@H]2C3C(=O)OCCC/C=C\[C@H]3OC23C=CCN(CCN2CCOCC2)C(=O)[C@@H]13` (some centres not stated): the values for the composite z-score (in assay [1]; in the assay with XIP peptide (Xip251-270)) were -0.0949 (inactive) and -0.816, respectively. The z-score in assay [2] is 1.17; in assay [3] it was -7 (inactive); in assay [4], 0.248 (inactive); in assay [5] it was -0.0469 (inactive).

Consider `N#Cc1ccc(NN2C(C(O)C(c3ccccc3)c3ccccc3)C=CC3C(=O)N(c4ccccc4)C(=O)C32)cc1` (configuration not stated), for which the figures for the composite z-score (in assay [1]; in the assay with XIP peptide (Xip251-270)) were 0.424 (inactive) and 0.646, respectively. Further, the z-score in assay [2] was -0.231; in assay [3] it was 1.55 (inactive); in assay [4], 0.377 (inactive); in assay [5], 0.484 (inactive).
